Experimental data published in PubChem BioAssay (Tox21).
Results filed as inconclusive are left out. Activity calls are given as the source filed them. Unless noted, calls follow the shape of the dose curve; as a rule, active = well fitted curve in the direction sought with a large enough effect in the repeat runs; inconclusive = weak or mixed curves; inactive = no such curve, though single readings can be large; an effect the other way counts as inactive or inconclusive.

Tests used:
[1] = qHTS RealTime-Glo MT Cell Viability Assay in HepG2 cells - 32 hour (AID 1224877); also: nearly all actives have a fitted effect of over 55% in size
Method in brief: (§1)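 Cells + NanoLuc/prosubstrate dispensed (600 cells/well) → 5 h at 37 C/5% CO2 → compounds in DMSO transferred → 40 h incubation at 37 C, luminescence read at 0, 8, 16, 24, 32, 40 h.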

[2] = A CellTox Green Cytotoxicity Assay to monitor cytotoxicity in HepG2 cells - 24 hour (AID 1224878); also: nearly all actives have a fitted effect of over 45% in size
Method in brief: (§2)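 Fluorescent DNA-binding dye, 600 HepG2 cells/well, 5 h preincubation then compound in DMSO; same plates read at 0–40 h, 37 C.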

[3] = A CellTox Green Cytotoxicity Assay to monitor cytotoxicity in HepG2 cells - 40 hour (AID 1224879); also: nearly all actives have a fitted effect of over 40% in size
Method in brief: as §2

[4] = A CellTox Green Cytotoxicity Assay to monitor cytotoxicity in HEK293 cells - 32 hour (AID 1224881); also: nearly all actives have a fitted effect of over 40% in size
Method in brief: (§3)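 Homogeneous no-lysis format: HEK293 cell suspension mixed with CellTox Green reagent, seeded, incubated 5 h at 37 C/5% CO2, then dosed by pintool with compound in DMSO.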

[5] = A CellTox Green Cytotoxicity Assay to monitor cytotoxicity in HepG2 cells - 0 hour (AID 1224882); also: nearly all actives have a fitted effect of over 35% in size
Method in brief: as §2

[6] = A CellTox Green Cytotoxicity Assay to monitor cytotoxicity in HepG2 cells - 32 hour (AID 1224883); also: nearly all actives have a fitted effect of over 50% in size
Method in brief: as §2

[7] = A CellTox Green Cytotoxicity Assay to monitor cytotoxicity in HEK293 cells - 8 hour (AID 1224884); also: nearly all actives have a fitted effect of over 35% in size
Method in brief: as §3

[8] = qHTS RealTime-Glo MT Cell Viability Assay in HepG2 cells - 16 hour (AID 1224885); also: nearly all actives have a fitted effect of over 50% in size
Method in brief: as §1

[9] = qHTS RealTime-Glo MT Cell Viability Assay in HEK293 cells - 24 hour (AID 1224886); also: top concentration of the series differs between compounds; nearly all actives have a fitted effect of over 50% in size
Method in brief: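 Tox21 10K qHTS, HEK293, 600 cells/well, RealTime-Glo reagent co-dispensed with cells; 5 h preincubation, compound by pintool, 37 C, luminescence at 0–40 h.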

[10] = qHTS RealTime-Glo MT Cell Viability Assay in HEK293 cells - 8 hour (AID 1224887); also: nearly all actives have a fitted effect of over 50% in size; also: potency is read from the fitted curve at half-maximal effect; as to activity change, negative = cytotoxicity: top concentration of the series differs between compounds
Method in brief: (§4)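 Measured as luminescence from the same continuously cultured HEK293 wells at successive time points (0, 8, 16, 24, 32, 40 h) after compound addition. Reagent present from seeding; dosing at 5 h; incubation 37 C.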

[11] = A CellTox Green Cytotoxicity Assay to monitor cytotoxicity in HEK293 cells - 16 hour (AID 1224888); also: nearly all actives have a fitted effect of over 35% in size
Method in brief: as §3

[12] = qHTS RealTime-Glo MT Cell Viability Assay in HepG2 cells - 0 hour (AID 1224889); also: nearly all actives have a fitted effect of over 50% in size
Method in brief: as §1

[13] = A CellTox Green Cytotoxicity Assay to monitor cytotoxicity in HepG2 cells - 8 hour (AID 1224890); also: nearly all actives have a fitted effect of over 45% in size
Method in brief: as §2

[14] = qHTS assay to identify small molecule antagonists of the estrogen receptor alpha (ER-alpha) signaling pathway using the BG1 cell line in the presence of 0.1 nM 17-beta-estradiol - cell viability counter screen (AID 1259241); also: nearly all actives have a fitted effect of over 40% in size
Method in brief: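 Live-cell protease activity (CellTiter-Fluor fluorescence, 30 min) was read in the same wells after VM7Luc4E2 cells had been exposed to compounds with 0.1 nM 17beta-estradiol for 22 hr at 37C.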

[15] = qHTS assay to identify small molecule antagonists of the androgen receptor (AR) signaling pathway using the MDA cell line in the presence of 0.5 nM R1881 - cell viability counter screen (AID 1259242); also: nearly all actives have a fitted effect of over 45% in size
Method in brief: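 Human breast carcinoma MDA-kb2 cells, cultured without CO2, receive compounds alongside 0.5 nM (final) R1881 agonist. After 16 hr at 37C, viability is taken as live-cell protease signal.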

[16] = biological target: Estrogen receptor (Homo sapiens) (UniProt P03372); test: qHTS assay to identify small molecule antagonists of the estrogen receptor alpha (ER-alpha) signaling pathway using the BG1 cell line in the presence of 0.1 nM 17-beta-estradiol (AID 1259244); also: nearly all actives have a fitted effect of over 50% in size
Method in brief: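 Seeding of stripped-serum-adapted VM7Luc4E2 cells, 24 h attachment, compound transfer, then 0.1 nM final 17beta-estradiol; after 22 h incubation, ONE-Glo reagent and luminescence reading.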

[17] = qHTS assay to identify small molecule HDAC inhibitors (AID 1259364);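 also: wild-type HCT-116 cells with endogenous class I/II HDAC activity; top concentration of the series differs between compounds; nearly all actives have a fitted effect of over 45% in size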
Method in brief: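 After a 2 hr compound incubation (37C, 5% CO2), HCT-116 cells seeded at 1,500/well the day before received HDAC-Glo reagent; signal read as luminescence after 30 min at room temperature.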

[18] = qHTS assay to identify small molecule HDAC inhibitors - cell viability counter screen (AID 1259365)
Method in brief: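 HCT-116 (wild type), 1,500 cells/well, overnight 37C/5% CO2; compound in DMSO 2hr; CellTiter-Glo 30min RT; luminescence read.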

[19] = qHTS RealTime-Glo MT Cell Viability Assay in HEK293 cells - 0 hour (AID 1224880)
Method in brief: as §4

[20] = qHTS assay to identify small molecule phospholipidosis (PLD) inducers (AID 1259344; active = well fitted curve in the direction sought with a large enough effect; an effect the other way counts as inactive or inconclusive)
Method in brief: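 Cells (HepG2, 900 per well) attach for 4 h, receive LipidTOX Red and compound together, incubate 24 h at 37 C, are fixed 30 min with paraformaldehyde/Hoechst, then imaged at one site per well.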
% is scaled to controls: 0 for no effect and ±100 for the full control effect.

Chain of Estrogen receptor (Homo sapiens) (P03372 whole entry, looked up): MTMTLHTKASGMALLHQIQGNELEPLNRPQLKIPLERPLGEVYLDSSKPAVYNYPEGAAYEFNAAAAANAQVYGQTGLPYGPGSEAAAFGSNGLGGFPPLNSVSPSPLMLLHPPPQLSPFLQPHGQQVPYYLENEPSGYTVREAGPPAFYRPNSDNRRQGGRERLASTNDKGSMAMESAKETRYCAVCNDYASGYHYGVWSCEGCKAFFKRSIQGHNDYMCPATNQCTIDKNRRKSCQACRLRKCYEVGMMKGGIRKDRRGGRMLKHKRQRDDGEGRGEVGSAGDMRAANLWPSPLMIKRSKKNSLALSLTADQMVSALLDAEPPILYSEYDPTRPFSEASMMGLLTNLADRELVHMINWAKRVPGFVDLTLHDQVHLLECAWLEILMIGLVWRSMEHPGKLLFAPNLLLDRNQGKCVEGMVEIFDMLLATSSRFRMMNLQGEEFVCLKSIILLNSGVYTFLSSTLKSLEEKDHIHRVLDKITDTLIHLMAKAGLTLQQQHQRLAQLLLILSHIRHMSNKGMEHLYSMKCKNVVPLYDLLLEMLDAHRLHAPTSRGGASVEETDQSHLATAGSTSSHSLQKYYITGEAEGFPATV

CC1=CC[C@H](CC=O)C1(C)C
inactive: outcome [1] | Potency [2] | Potency [3] | Potency [4] | Potency [5] | Potency [6] | Potency [7] | outcome [8] | Potency [9] | Potency [10] | Potency [11] | Potency [12] | Potency [13] | Potency [14] | Potency [15] | Potency [16] | Potency [17] | outcome [18]

C=CCCCCCCCCCCC
inactive: activity change, negative = cytotoxic [1] -0.401% [at 6.97 µM] | cytotoxicity [2] 0.49% [at 6.97 µM] | cytotoxicity increase [3] 1.74% [at 6.97 µM] | cytotoxicity increase [4] -0.213% [at 6.97 µM] | cytotoxicity [5] 1.75% [at 6.97 µM] | cytotoxicity increase [6] 1.86% [at 6.97 µM] | cytotoxicity increase [7] 2.18% [at 6.97 µM] | activity change, negative = cytotoxic [8] -0.787% [at 6.97 µM] | activity change, negative = cytotoxicity [10] 3.08% [at 6.97 µM] | activity change [11] -0.692% [at 6.97 µM, hits give high values] | activity change, negative = cytotoxicity [12] 5.28% [at 6.97 µM] | cytotoxicity increase [13] 4.2% [at 6.97 µM] | activity change, negative = cytotoxicity [14] 0.186% [at 8.39 µM] | viability change, negative = cytotoxic [15] 0.96% [at 8.39 µM] | activity change, negative = inhibition [16] 8.3% [at 8.39 µM] | activity change, negative = inhibition [17] 4.91% [at 8.39 µM] | activity change, negative = cytotoxicity [18] 4.34% [at 8.39 µM]

CC1CCC(C(C)(C)S)C(=O)C1 (stereo not given)
inactive: outcome [1] | Potency [2] | Potency [3] | outcome [19] | Potency [6] | Potency [7] | outcome [8] | Potency [11] | Potency [12] | Potency [13] | Potency [14] | Potency [15] | Potency [16] | Potency [17] | outcome [18]
active: Potency [10] 19.5 µM

Cc1ccccc1OCC1CO1 (stereo not given)
inactive: outcome [1] | Potency [2] | Potency [3] | Potency [4] | Potency [5] | Potency [6] | Potency [7] | outcome [8] | Potency [9] | Potency [10] | Potency [11] | Potency [12] | Potency [13] | Potency [14] | Potency [15] | Potency [16] | Potency [17] | outcome [18]

CCOC(=O)OCC/C(SC(=O)OCC)=C(\C)N(C=O)Cc1cnc(C)nc1N
inactive: outcome [1] | Potency [2] | Potency [3] | outcome [19] | Potency [5] | Potency [7] | outcome [8] | Potency [9] | Potency [10] | Potency [11] | Potency [12] | Potency [13] | Potency [14] | Potency [15] | PLD induction [20] 2.13% [at 1.53 µM] | outcome [18]
